PubChem BioAssay (EPA / NIEHS)
“And” between values parts separate entries of the source, which are not always exact repeats. Equal entries are not always repeated. The source made the active and inactive calls. The calls were made as follows: active = hit-call score of the fitted dose curve at least 0.9, where 1 is the maximum; inactive = score below 0.9.

What follows are compounds tested on Interferon-inducible T-cell alpha chemoattractant (ITAC), CXCL11 (gene 6373) (assay: BSK_BE3C_ITAC: BioMAP Diversity Plus: BE3C Assay for Interferon-inducible T-cell alpha chemoattractant (ITAC) Biomarker Activity (AID 2284279)). Conditions: primary human bronchial epithelial cells.
Method: BSK_BE3C is a cell-based, multiplexed-readout assay that uses bronchial epithelial cell, a human lung primary cell, with measurements taken at 24 hours after chemical dosing in a 96-well plate.BSK_BE3C_ITAC is an assay component measured in the BSK_BE3C assay. It measures I-TAC antibody related to regulation of gene expression using ELISA technology.Data from the assay component BSK_BE3C_ITAC was analyzed at the endpoint, BSK_BE3C_ITAC, in the positive analysis fitting direction relative to DMSO as the negative control and baseline of activity. Using a type of binding reporter, gain or loss-of-signal activity can be used to understand protein changes. To generalize the intended target to other relatable targets, this assay endpoint is annotated to the 'cytokine' intended target family, where the subfamily is 'chemotactic factor'.
The levels of cell surface (or secreted, indicated by the prefix "s") biomarker endpoints were measured by ELISA. Overt cytotoxicity to cells in confluent adherent cultures (all systems other than the BT system) was assessed by measuring total protein levels using sulforhodamine B (SRB) staining in parallel cultures at the time of biomarker measurements, indicated as SRB endpoints. For proliferation assays for adherent cell types, individual cell types are cultured at sub-confluence and relative cell numbers quantified by SRB staining at time points optimized for each system (48 h: 3C and CASM3C systems; 72 h: BT and HDF3CGF systems; 96 h: SAg system). SRB was performed by staining cells with 0.1% SRB after fixation with 10% TCA and reading wells at 560 nm.Viability and proliferation of PBMC (T cells) was quantified by Alamar Blue reduction for the SAg and BT systems. For PBMC viability (referred to as PBMC Cytotoxicity within the assay endpoint names), cells were plated (75,000/well in a 96-well plate) and then chemical samples added for 1 h before addition of activators, SEB and TSST-1 (20 ng/mL final concentration each). Cells were incubated for 90 h. Then, Alamar Blue (20 uL/well) (Invitrogen, Cat DAL1100) was added for 6 h, and the plates were read with a fluorescence microplate reader at 546/580 nm (excitation/emission). For PBMC proliferation, cells were plated and activated as above but incubated for only 16 h prior to addition of Alamar Blue. Plates were read after 6 h.

**Q.** How did the outcome turn out when C1CN(CCOCCN2CCOCC2)CCO1 was run?
**A.** inactive

**Q.** For COc1ccc(C(=O)c2ccccc2O)c(O)c1, which outcome is on record?
**A.** inactive

**Q.** For COc1ccccc1Oc1c(NS(=O)(=O)c2ccc(C(C)(C)C)cc2)nc(-c2ncccn2)nc1OCCO, which outcome is on record?
**A.** inactive

**Q.** Which AC50 does the source give for OC(C(F)(F)F)(C(F)(F)F)C(O)(C(F)(F)F)C(F)(F)F here?
**A.** 47.3 µM (active) and 46.1 µM (active)

**Q.** Which outcome does the source give for CC[N+](CC)(CC(=O)Nc1c(C)cccc1C)Cc1ccccc1 (tested in a mixture with another compound) here?
**A.** inactive

**Q.** For CCCCC(CC)COC(=O)C=Cc1ccc(OC)cc1 (configuration not stated), which outcome is on record?
**A.** inactive

**Q.** For CC(C)C1OCCN1CCOC(=O)NCCCCCCNC(=O)OCCN1CCOC1C(C)C (configuration not stated), which outcome is on record?
**A.** inactive

**Q.** For O=[N+]([O-])c1cc(S(=O)(=O)Nc2ccccc2)ccc1Nc1ccccc1, which AC50 is on record?
**A.** 28.7 µM (active) and 29.5 µM (active)

**Q.** CCC[Si](OC(C)=O)(OC(C)=O)OC(C)=O was tested. Which outcome did it give?
**A.** inactive

**Q.** Which AC50 does the source give for Cc1c(C(N)=O)cc([N+](=O)[O-])cc1[N+](=O)[O-] here?
**A.** 32.7 µM (active) and 30.5 µM (active)

**Q.** For COc1cc(CNC(=O)CCCC/C=C/C(C)C)ccc1O, which outcome is on record?
**A.** inactive

**Q.** CN(C)Cc1cc(C(C)(C)C)c(O)c(C(C)(C)C)c1 was tested. Which outcome did it give?
**A.** inactive
